According to PubChem BioAssay (NCATS):
Values joined by “and” are separate entries in the source; they are usually repeats but may differ in a detail not shown here. Identical values can stand only once. Results filed as inconclusive are left out. Active and inactive are the calls of the source. Unless noted, calls follow the shape of the dose curve; as a rule, active = well fitted curve in the direction sought with a large enough effect; inconclusive = small, poorly fitted or top-dose-only effect, or another doubt; inactive = no such curve, though single readings can be large; an effect the other way counts as inactive or inconclusive.

Legend:
[1] = qHTS Assay for Identifying Gametocytocidal Compounds (AID 743244); also: potency is read from the fitted curve at half-maximal effect;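 as to max response: % is scaled to controls: 0 for no effect and ±100 for the full control effect; actives lower the fluorescent signal which means gametocytes are killed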; details: P. falciparum 3D7 stage III-V gametocytes, alamarBlue, 72 h; max response: stronger effect = lower value
In short: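 Stage III–V gametocytes of P. falciparum 3D7 were seeded at 20,000 cells/well onto pre-dispensed compounds. After 72 h, 37 °C, 5% CO2, alamarBlue was added for another 24 h.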

[2] = qHTS assay for cell viability of the p53RE-bla HCT-116 cell line (AID 743292); details: p53RE-bla HCT-116 viability, ATP luminescence, 16 h; series mostly up to 95 µM; also: % is scaled to controls: 0 for no effect and ±100 for the full control effect; nearly all actives have a fitted effect of over 55% in size
In short: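 In this qHTS counter-screen, metabolically competent p53RE-bla HCT-116 cells were counted via their ATP content. Compounds were applied for 16 h at 37 C and luciferase-coupled luminescence was measured.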

[3] = qHTS assay for measurement of the activity of small molecule inhibitors on Zika virus induced Caspase-3 activity in human astrocytoma cells (AID 1224859); details: SNB-19 ZIKV-induced caspase-3/7, luminescence, 6 h; series mostly up to 45.7 µM;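 also: plate controls were ZIKV-infected untreated cells for no effect and uninfected cells for full effect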
In short: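 Compound added 1 h pre-infection; ZIKV 2 FFU/cell on SNB-19 cells, 6 h, 37 C/5% CO2. Caspase-Glo 3/7 luminescence; values as % inhibition of ZIKV-induced caspase activity.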

[4] = P-glycoprotein substrates identified in KB-8-5-11 adenocarcinoma cell line, qHTS therapeutic library screen (AID 1346987); details: KB-8-5-11 (P-gp overexpressing) viability, CellTiter-Glo, 72 h; series mostly up to 44.5 µM; also: nearly all actives have a fitted effect of over 65% in size; also: potency is read from the fitted curve at half-maximal effect
In short: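 P-gp-mediated resistance screen: KB-8-5-11 cells treated 72 h with compounds in dose-response. CellTiter-Glo viability.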

[5] = qHTS of pediatric cancer cell lines to identify multiple opportunities for drug repurposing: Primary screen for TC32 cells (AID 1347089); details: TC32 Ewing sarcoma viability, CellTiter-Glo luminescence, 48 h; series mostly up to 45.8 µM; also: % is scaled to controls: 0 for no effect and ±100 for the full control effect; nearly all actives have a fitted effect of over 60% in size
In short: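 A viability screen of TC32 cells was run over 48 h, with primary MIPE doses spanning 0.78 nM–46 µM and NPC doses 0.59 nM–46 µM. ATP luminescence (CellTiter-Glo) served as the read-out.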

[6] = NS1 protein of Zika virus - qHTS assay to identify small molecule inhibitors in human HEK 293 cells (AID 1347053); details: HEK293 ZIKV MR766 infection, NS1 TR-FRET, 24 h; series mostly up to 46.1 µM;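 also: plate controls were infected untreated cells for no effect and uninfected cells for full effect; nearly all actives have a fitted effect of over 55% in size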
In short: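 HEK 293; 20 h pre-culture, 37 C/5% CO2; cpd 1 h pre-infection; ZIKV MR766, MOI = 0.5, 24 h, 37 C; TR-FRET NS1 readout (two anti-NS1 Abs); norm. to no-virus vs infected.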

[7] = qHTS assay for cell viability of HEK293 cells (AID 743288); details: ATP luminescence (CellTiter-Glo), 18 h, stronger effect = lower value; also: % is scaled to controls: 0 for no effect and ±100 for the full control effect; nearly all actives have a fitted effect of over 50% in size
In short: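 Luminescent ATP quantitation served as the viability read-out. Cells (parental HEK293, 2,000/well) received compounds after at least 5 h at 37 C and were exposed for 18 h before a 30 min room-temperature reagent step.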

[8] = Natriuretic polypeptide receptor (hNpr1) antagonism - Pilot counterscreen GloSensor control cell line (AID 1347045; calls by dose curve; also: % is scaled to controls: 0 for no effect and ±100 for the full control effect); details: HEK293 cGMP GloSensor cells, SNP-stimulated luminescence, 20 min; series mostly up to 38.3 µM
In short: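 This counterscreen uses HEK293 cells expressing the GIP/pGS-40F cGMP biosensor. Compound-treated cells are challenged with 50 uM sodium nitroprusside, and the luciferase signal is compared before and after stimulation.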

[9] = molecular target: Atrial natriuretic peptide receptor 1 (Homo sapiens) (UniProt P16066); assay: Natriuretic polypeptide receptor (hNpr1) antagonism - Pilot screen (AID 1347049; calls by dose curve;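 also: agonist-evoked cGMP luminescence read 20 min after hNppA addition; % is scaled to controls: 0 for no effect and ±100 for the full control effect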); details: hNpr1 cells, antagonist mode cGMP read-out; series mostly up to 57.5 µM
In short: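 HEK293 cells expressing hNpr1 and GloSensor cGMP luciferase, 1500/well, loaded with 2% GloSensor reagent 2 h, compound 30 min at room temperature; luminescence read before and 20 min after 0.1 nM hNppA stimulation.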

[10] = molecular target: T1, Tyrosine-protein phosphatase non-receptor type substrate 1 (Homo sapiens) + Leukocyte surface antigen CD47 (Homo sapiens) (UniProt P78324+Q08722); assay: CD47-SIRPalpha protein protein interaction - LANCE assay qHTS validation (AID 1347057; active = well fitted curve in the direction sought with a large enough effect in the signal ratio, with a control signal flat, not every such curve was filed as active; the % refers to the signal ratio; also: 0% is about no effect); details: Recombinant CD47-His / biotin-SIRPalpha, TR-FRET ratio; series mostly up to 38.3 µM
In short: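 First, His-tagged CD47 and Eu-labelled anti-His antibody met the compound for 30 min; next, site-specifically biotinylated SIRPalpha was added for 30 min; finally streptavidin-APC was added before reading the TR-FRET ratio.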

[11] = molecular target: T1, Tyrosine-protein phosphatase non-receptor type substrate 1 (Homo sapiens) + Leukocyte surface antigen CD47 (Homo sapiens); assay: CD47-SIRPalpha protein protein interaction - Alpha assay qHTS validation (AID 1347059); details: AlphaScreen CD47-His/biotin-SIRPalpha binding, LOPAC; series mostly up to 38.3 µM;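 also: bead proximity luminescence from CD47 binding SIRPalpha after compound preincubation with SIRPalpha; % is scaled to controls: 0 for no effect and ±100 for the full control effect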
In short: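 Biotinylated Avi-tagged SIRPalpha (25 nM) preincubated 30 min with compound, then His-tagged CD47 (12.5 nM) added 30 min; AlphaScreen with Ni-NTA acceptor and streptavidin donor beads. PBS pH 7.4, 0.05% IGEPAL, room temperature; 7-point titrations.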

[12] = molecular target: Parathyroid hormone/parathyroid hormone-related peptide receptor (Homo sapiens) (UniProt Q03431); assay: qHTS for PTHR1 Agonists: Optimization Screen against the NCGC LOPAC library (AID 1347079); details: HEK293 GP2 PTHR1 GloSensor cAMP luminescence, 1 h; series mostly up to 57.1 µM;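 also: GloSensor cAMP luminescence in HEK-293 GP2 cells expressing human PTHR1 with IBMX; 0% is about no effect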
In short: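 Compounds were tested across a qHTS titration. PTHR1-expressing GP2 cells report cAMP rises via GloSensor luminescence after 1 hr compound exposure at 37C with IBMX present.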

[13] = qHTS profiling for inhibitors of Plasmodium falciparum (3D7) proliferation (AID 743322);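 also: infected erythrocytes exposed to compound for 72 h before lysis; 100% = DMSO vehicle wells and 0% = 0.29 µM artemisinin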; details: P. falciparum 3D7 proliferation; at 28.7 µM (top of the series)
In short: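 Erythrocytes infected with P. falciparum (0.3% parasitemia, 2.5% hematocrit) incubated with compounds 72 h at 37 C, 5% CO2. Lysis with saponin/Triton buffer containing SYBR Green I, overnight at room temperature in the dark; DNA fluorescence (485/535 nm) normalised to 0.29 uM artemisinin and DMSO.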

[14] = qHTS profiling for inhibitors of Plasmodium falciparum (DD2) proliferation (AID 743323; call rule not given here); details: lower = more inhibition; at 28.7 µM (top of the series)
In short: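 Parasite proliferation measured via DNA-dye fluorescence, as uninfected erythrocytes lack DNA. Cultures at 0.3% parasitemia and 2.5% hematocrit incubated 72 h with compound; signal scaled between vehicle and 0.29 uM artemisinin wells.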

T1 sequence (P78324 whole entry, looked up): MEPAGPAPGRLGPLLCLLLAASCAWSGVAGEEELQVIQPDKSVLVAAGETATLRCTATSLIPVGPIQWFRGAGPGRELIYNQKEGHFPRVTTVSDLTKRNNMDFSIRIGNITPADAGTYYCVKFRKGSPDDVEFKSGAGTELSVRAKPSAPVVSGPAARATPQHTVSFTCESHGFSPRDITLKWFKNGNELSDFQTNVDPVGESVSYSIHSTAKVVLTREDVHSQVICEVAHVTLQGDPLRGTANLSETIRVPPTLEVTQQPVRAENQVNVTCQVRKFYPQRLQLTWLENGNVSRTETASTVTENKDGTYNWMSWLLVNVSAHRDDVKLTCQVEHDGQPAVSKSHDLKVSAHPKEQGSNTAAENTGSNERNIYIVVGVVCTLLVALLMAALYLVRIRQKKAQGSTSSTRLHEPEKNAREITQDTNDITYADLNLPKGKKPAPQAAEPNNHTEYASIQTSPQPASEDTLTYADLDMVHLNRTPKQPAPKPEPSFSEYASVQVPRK
T1 sequence (Q08722 whole entry, looked up): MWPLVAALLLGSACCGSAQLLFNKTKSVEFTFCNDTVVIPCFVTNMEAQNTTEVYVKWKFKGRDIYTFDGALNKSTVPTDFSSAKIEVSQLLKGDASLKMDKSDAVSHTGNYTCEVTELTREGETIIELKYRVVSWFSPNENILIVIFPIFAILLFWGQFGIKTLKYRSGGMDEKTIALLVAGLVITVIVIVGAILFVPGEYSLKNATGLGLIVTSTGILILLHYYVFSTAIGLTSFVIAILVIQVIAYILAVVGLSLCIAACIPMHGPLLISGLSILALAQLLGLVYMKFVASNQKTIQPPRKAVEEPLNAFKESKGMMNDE
Parathyroid hormone/parathyroid hormone-related peptide receptor (Homo sapiens), sequence (Q03431 whole entry, looked up): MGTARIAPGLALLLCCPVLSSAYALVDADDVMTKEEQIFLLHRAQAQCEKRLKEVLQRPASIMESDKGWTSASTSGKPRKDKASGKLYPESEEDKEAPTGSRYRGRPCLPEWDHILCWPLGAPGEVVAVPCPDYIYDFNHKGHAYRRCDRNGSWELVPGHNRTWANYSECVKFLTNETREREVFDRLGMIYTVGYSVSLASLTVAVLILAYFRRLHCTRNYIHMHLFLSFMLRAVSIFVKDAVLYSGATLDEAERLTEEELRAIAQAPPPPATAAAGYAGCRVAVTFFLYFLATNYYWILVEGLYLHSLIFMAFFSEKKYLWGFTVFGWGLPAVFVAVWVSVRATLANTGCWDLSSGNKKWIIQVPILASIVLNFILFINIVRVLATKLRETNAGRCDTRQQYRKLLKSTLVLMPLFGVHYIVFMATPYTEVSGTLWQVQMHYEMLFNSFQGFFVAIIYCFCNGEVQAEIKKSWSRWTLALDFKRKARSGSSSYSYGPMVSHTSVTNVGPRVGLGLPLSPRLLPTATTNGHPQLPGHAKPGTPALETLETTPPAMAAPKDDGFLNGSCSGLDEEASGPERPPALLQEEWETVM
Atrial natriuretic peptide receptor 1 (Homo sapiens), sequence (P16066 whole entry, looked up): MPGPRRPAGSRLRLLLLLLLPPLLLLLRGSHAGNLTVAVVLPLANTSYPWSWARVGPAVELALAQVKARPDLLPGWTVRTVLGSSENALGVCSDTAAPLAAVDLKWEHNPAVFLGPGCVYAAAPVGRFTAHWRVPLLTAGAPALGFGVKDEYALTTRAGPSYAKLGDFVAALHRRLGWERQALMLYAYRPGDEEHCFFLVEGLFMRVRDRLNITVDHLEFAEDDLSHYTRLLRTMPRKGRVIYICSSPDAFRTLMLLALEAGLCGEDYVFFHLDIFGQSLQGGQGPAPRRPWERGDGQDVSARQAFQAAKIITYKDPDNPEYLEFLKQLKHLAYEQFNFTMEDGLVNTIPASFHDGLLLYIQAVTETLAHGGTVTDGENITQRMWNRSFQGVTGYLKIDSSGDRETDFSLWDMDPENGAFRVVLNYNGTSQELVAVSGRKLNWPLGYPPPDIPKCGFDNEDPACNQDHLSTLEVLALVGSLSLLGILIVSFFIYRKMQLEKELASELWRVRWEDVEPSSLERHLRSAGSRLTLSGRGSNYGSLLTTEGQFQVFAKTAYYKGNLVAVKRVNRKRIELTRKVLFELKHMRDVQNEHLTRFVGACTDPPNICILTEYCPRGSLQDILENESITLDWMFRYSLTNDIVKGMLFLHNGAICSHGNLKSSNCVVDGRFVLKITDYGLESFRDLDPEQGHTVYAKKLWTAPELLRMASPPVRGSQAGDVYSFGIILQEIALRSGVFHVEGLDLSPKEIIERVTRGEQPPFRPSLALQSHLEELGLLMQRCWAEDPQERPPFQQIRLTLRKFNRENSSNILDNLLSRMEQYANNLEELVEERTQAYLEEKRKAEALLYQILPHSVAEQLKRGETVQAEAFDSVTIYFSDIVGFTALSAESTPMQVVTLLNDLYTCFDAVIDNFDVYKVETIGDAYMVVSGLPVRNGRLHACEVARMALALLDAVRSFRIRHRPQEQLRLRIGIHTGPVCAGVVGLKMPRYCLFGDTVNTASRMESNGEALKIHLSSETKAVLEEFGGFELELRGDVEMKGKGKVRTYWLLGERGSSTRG

Nc1c2ccccc2nc2ccccc12
active: Potency [1] 10 µM | Potency [4] 13 µM
inactive: Potency [2] | outcome [3]

C#Cc1ccc(-c2ccccc2F)cc1
inactive: outcome [3] | Potency [5]

COc1cc(NS(=O)(=O)c2ccc(N)cc2)nc(C)n1
inactive: max response [1] 34.9% | outcome [3] | Potency [4] | Potency [5]

CN1Cc2cc(C(=O)N3CCC(C4CCNCC4)CC3)ccc2NC(CC(=O)O)C1=O (centres undefined)
inactive: outcome [3] | Potency [6] | Potency [5]

Cc1cc(O)c(C)c(C)c1O
inactive: outcome [3] | Potency [6] | Potency [5]

O=C1Nc2cc(Cl)ccc2Oc2ccccc21
inactive: outcome [3] | Potency [5]

CN1CCC(Nc2ncc3ncnc(Nc4ccc(F)c(Cl)c4)c3n2)CC1
inactive: Potency [4] | Potency [5]

CC(=O)O[C@H]1CC[C@@]2(C)C(=CC[C@@H]3[C@@H]2CC[C@]2(C)C(C(C)=O)=CC[C@@H]32)C1
inactive: outcome [3] | Potency [6] | Potency [5]

CC(=O)N(CC(O)CO)c1c(I)c(C(=O)NCCO)c(I)c(C(=O)NCC(O)CO)c1I (centres undefined)
inactive: max response [1] 13.7% | outcome [3] | Potency [4] | Potency [6] | Potency [5]

COC(=O)c1cc(Cl)ccc1NS(=O)(=O)C(F)(F)F
inactive: outcome [3] | Potency [6] | Potency [5]

CCOC(=O)C(=O)CCCCCCl
inactive: outcome [3] | Potency [6] | Potency [5]

Cc1ccc(C(=O)C(=O)O)cc1C
inactive: outcome [3] | Potency [5]

CCCCCC1Nc2cc(C(F)(F)F)c(S(N)(=O)=O)cc2S(=O)(=O)N1 (centres undefined)
inactive: max response [1] 13.4% | outcome [3] | Potency [4] | Potency [6] | Potency [5]

CCCCCCCCCCCCCCCCCCNC(=O)OC1CCN(C(=O)OC[C@H](COC(=O)N(Cc2cccc[n+]2CC)C(=O)c2ccccc2OC)OC)CC1
inactive: outcome [3]
active: Potency [1] 15.8 µM

COC(=O)c1cc(Cl)ccc1OC
inactive: outcome [3] | Potency [6] | Potency [5]

Nc1ccc(C(=O)OCC(O)CO)cc1 (centres undefined)
inactive: outcome [3] | Potency [6] | Potency [5]

O=C(Oc1ccccc1)c1ccccc1O
inactive: max response [1] 7.75% | max response [7] 1.49% and 4.97% | Potency [2] | outcome [3] | Potency [4] | Potency [6] | Potency [5]

O=c1[nH]sc2cc(Cl)ccc12
inactive: outcome [3] | Potency [6]

CCOc1c(N2CCOCC2)cnn(C)c1=O
inactive: outcome [3] | Potency [6] | Potency [5]

O=C(COCCOCCOCC(=O)Nc1c(I)cc(I)c(C(=O)O)c1I)Nc1c(I)cc(I)c(C(=O)O)c1I
inactive: max response [1] 31% | outcome [3] | Potency [4] | Potency [6] | Potency [5]

C/C=C(/C(=C/C)c1ccc(OC(C)=O)cc1)c1ccc(OC(C)=O)cc1
inactive: outcome [3] | Potency [6] | Potency [5]

CC(C)NC(=O)c1ccc(C=O)cc1
inactive: outcome [3] | Potency [6] | Potency [5]

CCCCCC(=O)O[C@]1(C(C)=O)CC[C@H]2[C@@H]3CCC4=CC(=O)CC[C@]4(C)[C@H]3CC[C@@]21C
active: Potency [4] 10.3 µM
inactive: max response [1] 7.11% | outcome [3] | Potency [5]

C[C@H]1C[C@H](O)c2ccsc2S1(=O)=O
inactive: outcome [3] | Potency [6] | Potency [5]

COC(=O)c1ccc(NC(C)=O)cc1OC
inactive: outcome [3] | Potency [6] | Potency [5]

CN1C(=O)c2ccccc2C1=O
inactive: max response [1] 10.3% | max response [7] -9.41% | Potency [2] | outcome [3] | Potency [4] | Potency [6] | Potency [5]

COc1cccc2c1[C@@H]1CN(CCCCn3c(=O)[nH]c4c(sc5ncc(-c6ccccc6)nc54)c3=O)C[C@@H]1CO2
inactive: max response [1] 22.3% | outcome [3] | Potency [8] | Potency [9] | Potency [6] | outcome [10] | Potency [11] | outcome [12]

O=C(Nc1ccc(Cl)cc1)Nc1ccc(Cl)c(Cl)c1
inactive: Potency [2] | outcome [3] | Potency [6]
active: Potency [4] 6.51 µM
-0.0718%: activity, percent of control [14]
-1.23%: remaining parasite growth % (stronger effect = lower value) [13]

CCN(CC)CC(=O)Oc1ccc(NC(C)=O)cc1
inactive: outcome [3] | Potency [6] | Potency [5]

CCS(=O)(=O)c1ccc(OC)c(C(=O)OC)c1
inactive: outcome [3] | Potency [6] | Potency [5]

O=C(NO)c1ccccc1
inactive: max response [1] 14.9% | max response [7] -10.3% | Potency [2] | outcome [3] | Potency [4] | Potency [6] | Potency [5]

CCC(CN)=C(c1ccccc1)c1ccccc1
inactive: outcome [3] | Potency [6] | Potency [5]

CC(C)(C)NCC(O)COc1ccccc1OCC1CCCO1 (centres undefined)
inactive: Potency [6] | Potency [5]

O=C(CCOCCOCCOCCOCCC(=O)Nc1c(I)cc(I)c(C(=O)O)c1I)Nc1c(I)cc(I)c(C(=O)O)c1I
inactive: outcome [3] | Potency [6] | Potency [5]

O=C1Nc2ccccc2C1(c1ccc(O)cc1)c1ccc(O)cc1
inactive: outcome [3] | Potency [6] | Potency [5]

CC(C)(C)c1ccc(O)c(O)c1
inactive: max response [7] -4.72% and -5.96% | Potency [2] | outcome [3] | Potency [6]

CC(C)C(=O)OCc1cccc(OC(=O)[C@@H]2N3C(=O)[C@@H](NC(=O)Cc4ccccc4)[C@H]3SC2(C)C)c1
inactive: outcome [3] | Potency [6] | Potency [5]
